These results are taken from PubChem BioAssay (NCATS).

Inconclusive results are not listed. The source made the active and inactive calls. The call rests on the fitted dose curve; in most records, active means well fitted curve in the direction sought with a large enough effect; inconclusive means small, poorly fitted or top-dose-only effect, or another doubt; inactive means no such curve, though single readings can be large; an effect the other way counts as inactive or inconclusive.
On the % scale 0 is the no-effect control and ±100 the full control effect; potency means the concentration at half of the fitted maximal effect.

Calcium and integrin-binding protein 1 (Homo sapiens), sequence (Q99828 whole entry, looked up): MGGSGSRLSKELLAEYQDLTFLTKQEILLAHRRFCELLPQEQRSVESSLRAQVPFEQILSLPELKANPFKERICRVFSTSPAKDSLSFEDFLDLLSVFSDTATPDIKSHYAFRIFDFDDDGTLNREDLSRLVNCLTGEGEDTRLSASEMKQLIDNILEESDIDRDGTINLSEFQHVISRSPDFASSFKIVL

The first assay has as its target Calcium and integrin-binding protein 1 (Homo sapiens) (UniProt Q99828). In words: Confirmatory qHTS for Identification of Calcium Integrin Binding Protein 1 (CIB1) Competitor (AID 1508617). Further: nearly all actives have a fitted effect of over 65% in size. The note with it: CIB1 binding competition assay, biochemical qHTS; series mostly up to 114 µM; activity change, negative = inhibition: at the top concentration. In outline:
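Fluorescence polarization competition: CIB1-GST (1 uM final) in 5 mM HEPES pH 7.4, 125 mM NaCl, 5 mM CaCl2, 0.01% Tween20 preincubated 15 min RT with compound (up to 114 uM), then FITC-alphaIIb peptide (100 nM) added, 15 min RT.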
Turning to `CCc1ccc(C=C2SC(=S)NC2=O)cc1`, the Potency was 8.91 µM (active). Turning to `C=C1C(=O)[C@@]23C(CC[C@@H]1[C@H]2O)[C@@]12CO[C@]3(O)[C@@H](O)[C@@H]1C(C)(C)CC[C@@H]2O` (stereo not given in full), the Potency is 25.1 µM (active). Regarding `O=C(O)c1c(Cl)c(Cl)c(Cl)c(Cl)c1-c1c2cc(I)c(=O)c(I)c-2oc2c(I)c(O)c(I)cc12`, the “activity change, negative = inhibition” value was 226% (inactive). With `O=c1cc(-c2ccccc2)oc2cc(O)c(O)c(O)c12`, the Potency is 39.8 µM (active).

For a further assay the target is unchanged. In words: Primary qHTS for Identification of Calcium Integrin Binding Protein 1 (CIB1) Competitor (AID 1508620). On activity change, negative = inhibition: top concentration of the series differs between compounds. The note with it: CIB1-GST / FITC-alphaIIb peptide fluorescence polarization; series mostly up to 57.7 µM; activity change, negative = inhibition: at the top concentration. In short, it runs like this: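 Fluorescence polarization competition: GST-tagged CIB1 (1 uM final) preincubated with compound 15 min at room temperature, then FITC-labelled alphaIIb peptide (100 nM final) added. After 15 min at room temperature, polarization read at Ex 480/Em 540.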
Turning to `COc1cc(Nc2ncc(F)c(Nc3ccc4c(n3)NC(=O)C(C)(C)O4)n2)cc(OC)c1OC`, the Potency result was “inactive”. In the case of `CCOC(=O)O[C@]1(C(=O)OCCl)CC[C@@H]2[C@H]3CCC4=CC(=O)C=C[C@]4(C)[C@@H]3[C@@H](O)C[C@@]21C`, the “activity change, negative = inhibition” value was -1.02% (inactive). In the case of `O=C(Nc1cc(Cl)cc2c1[nH]c1cnccc12)c1cccnc1`, the “activity change, negative = inhibition” value was -1.87% (inactive).

`CS(=O)(=O)N(Cc1ccco1)CC(O)Cn1c2ccccc2c2ccccc21` (stereo not given): the Potency entry was “inactive”.

With `C[C@H]1[C@H](NC(=O)C(=NOC(C)(C)C(=O)O)c2csc(N)n2)C(=O)N1S(=O)(=O)O`, the “activity change, negative = inhibition” value is 0.0975% (inactive).

`O=C(O)c1ccc(-c2cc3cccnc3c(-c3ccc4nonc4c3)n2)cc1`: the “activity change, negative = inhibition” value was 2.15% (inactive). For the compound `NC(CO)(CO)CCc1ccc(Sc2cccc(OCc3ccccc3)c2)cc1Cl`, the “activity change, negative = inhibition” value is -6.46% (inactive). Turning to `CC(C)(C)c1ccc(C(O)CCCN2CCC(C(O)(c3ccccc3)c3ccccc3)CC2)cc1` (stereo not given), the “activity change, negative = inhibition” value is 2.42% [at 114 µM] (inactive). With `O=C(O)C=Cc1ccc(O)c(O)c1`, the “activity change, negative = inhibition” value is -4.95% (inactive). For the compound `O=C(O)[C@H]1O[C@H](Oc2cc3oc(-c4ccccc4)cc(=O)c3c(O)c2O)[C@H](O)[C@@H](O)[C@H]1O`, the “activity change, negative = inhibition” value was -12.1% (inactive).

As to `CC(C)(C(=O)NCC(F)(F)C(F)(F)F)C(=O)N[C@@H]1C(=O)Nc2ccccc2-c2ccccc21`, the “activity change, negative = inhibition” value was -1.95% (inactive). Take `C=C1C(=O)[C@@]23C(CC[C@@H]1[C@H]2O)[C@@]12CO[C@]3(O)[C@@H](O)[C@@H]1C(C)(C)CC[C@@H]2O` (stereo not given in full): the Potency is 44.7 µM (active). As for `NC(=O)c1ccc2nc(-c3ccc(Oc4ccc(Cl)cc4)cc3)[nH]c2c1`, the Potency entry was “inactive”. With `CO[C@H]1C[C@@H]2CC[C@@H](C)[C@@](O)(O2)C(=O)C(=O)N2CCCC[C@@H]2C(=O)O[C@H]([C@H](C)C[C@@H]2CC[C@H](OP(C)(C)=O)[C@H](OC)C2)CC(=O)[C@H](C)C=C(C)[C@@H](O)[C@@H](OC)C(=O)[C@H](C)C[C@H](C)C=CC=CC=C1C`, the “activity change, negative = inhibition” value was -1.96% (inactive). Turning to `O=C(NCc1ccccc1)c1csc(Nc2ccncn2)n1`, the Potency result was “inactive”. For `Cc1ccc(F)c(NC(=O)Nc2ccc(-c3cccc4[nH]nc(N)c34)cc2)c1`, the “activity change, negative = inhibition” value is -2.99% (inactive). For `C[C@]12CCC3c4ccc(O)cc4CCC3C1CCC2=O` (stereo not given in full), the “activity change, negative = inhibition” value was -0.982% (inactive). Consider `COc1ccc(-c2coc3cc(O)cc(O)c3c2=O)cc1`, for which the “activity change, negative = inhibition” value was 0.658% (inactive). Regarding `O=C(O)C(O)Cc1ccc(O)c(O)c1` (stereo not given), the “activity change, negative = inhibition” value is -17.3% (inactive). On to `COC(=O)C1=CO[C@@H](O)[C@@H]2C(CO)=CC[C@@H]12`, for which the “activity change, negative = inhibition” value was 2.27% (inactive). As for `CC(C)[C@H](CO)Nc1nc(Nc2ccc(C(=O)O)c(Cl)c2)c2ncn(C(C)C)c2n1`, the Potency entry is “inactive”. Consider `CCNc1cc(NC2CCC(O)CC2)nc(Nc2ccc3c(ccn3Cc3ccccc3)c2)n1` (stereo not given), for which the “activity change, negative = inhibition” value was 3.17% (inactive). Regarding `NC(=O)c1cccc2[nH]c(-c3ccc([C@H]4CCCN4)cc3F)nc12`, the “activity change, negative = inhibition” value was 1.92% [at 114 µM] (inactive).

With `CN(C)C1CCN(C(=O)c2ccc(NC(=O)Nc3nc(N4CCOCC4)nc(N4CCOCC4)n3)cc2)CC1`, the “activity change, negative = inhibition” value was 2.68% (inactive). The same measure, in the same setting: for `CCC(CC)[C@H](NC(C)=O)[C@@H]1[C@H](O)[C@@H](C(=O)O)C[C@@H]1N=C(N)N` the value was 5.14% (inactive); for `CC[C@H]1OC(=O)[C@H](C)C(=O)[C@H](C)[C@@H](O[C@H]2O[C@H](C)C[C@H](N(C)C)[C@@H]2O)[C@](C)(OC)C[C@@H](C)C(=O)[C@H](C)[C@H]2N(CCCCn3cnc(-c4cccnc4)c3)C(=O)O[C@]12C`, -1.36% (inactive); for `Nc1ncnc2c1ncn2[C@@H]1O[C@@H](CO)[C@H](O)[C@H]1O`, 3.34% (inactive). As for `CC(=O)OC1C(C)OC(Oc2c(-c3ccc(O)cc3)oc3cc(O)cc(O)c3c2=O)C(O)C1OC(C)=O` (stereo not given), the “activity change, negative = inhibition” value is -4.5% (inactive). Same read-out and setting: for `O=c1cc(-c2ccccc2)oc2cc(O)cc(O)c12` the value was -4.96% (inactive). On the same count and under the same terms, for `CC1(C)O[C@H]2C[C@@H]3[C@H]4CCC5=CC(=O)C=C[C@]5(C)[C@@]4(F)[C@@H](O)C[C@]3(C)[C@]2(C(=O)CO)O1` the value was -1.99% (inactive); for `CN(C)CCC=C1c2ccccc2COc2ccc(CC(=O)O)cc21`, -0.379% (inactive).
